In PubChem BioAssay:
Calls of active or inactive are those of the source. Unless noted, no rule for the calls is given here.

How the values were obtained:
[1] = A549 cell viability effects, profiling panel, calcein-AM fluorescence, 48 h, basal (AID 1162); settings: higher = more signal; also: test concentration not given here
[2] = adipocyte viability effects, profiling panel, cell-based, 3T3-L1 adipocytes, calcein-AM fluorescence, 48 h, basal (AID 1163); settings: 3T3-L1 adipocytes viability, higher = more signal; also: test concentration not given here
[3] = HepG2 cell viability effects, profiling panel, calcein-AM fluorescence, 48 h, basal (AID 1164); settings: higher = more signal; also: test concentration not given here
[4] = MM1S cell viability effects, profiling panel, calcein-AM fluorescence, 48 h, basal (AID 1165); settings: higher = more signal;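 also: viability of MM1S multiple myeloma cells under basal unstimulated conditions; test concentration not given here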
[5] = basal RPMI8226 viability, no added stimulus, profiling panel, cell-based, calcein-AM fluorescence, 48 h, PK04 Diversity Set (AID 1166); settings: RPMI8226 myeloma viability, higher = more signal;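 also: cells grown under basal conditions without added stimulus; test concentration not given here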
[6] = basal HepG2 mitochondrial membrane potential changes, profiling panel, cell-based, JC-1 fluorescence, 24 h, 100 nL compound (AID 1167); settings: higher = more signal; also: test concentration not given here
[7] = basal 3T3-L1 adipocyte mitochondrial potential changes, profiling panel, cell-based, JC-1 fluorescence, 3T3-L1 adipocytes, 24 h, 100 nL compound (AID 1168); settings: JC-1 mitochondrial fluorescence, higher = more signal, called active from +8 up or from −8 down; also: test concentration not given here
[8] = basal RPMI8226 mitochondrial membrane potential changes, profiling panel, cell-based, JC-1 fluorescence, 24 h, 100 nL compound (AID 1169); settings: RPMI8226 myeloma, JC-1 mitochondrial potential fluorescence, higher = more signal; also: test concentration not given here
[9] = basal MM1S mitochondrial membrane potential changes, profiling panel, cell-based, JC-1 fluorescence, 24 h, 100 nL compound (AID 1170); settings: higher = more signal; also: test concentration not given here
[10] = A549 lung cancer cell viability effects, profiling panel, resazurin fluorescence, 24 h, PK04 Diversity Set (AID 1171); settings: higher = more signal, called active from +8 up or from −8 down; also: test concentration not given here
[11] = HepG2 liver cancer cell viability effects, profiling panel, resazurin fluorescence, 24 h, PK04 Diversity Set (AID 1172); settings: higher = more signal; also: test concentration not given here
[12] = basal S. cerevisiae growth modulation, no modifier, primary screen, OD600, strain BY4716, 24 h, basal condition (AID 1173); settings: OD600, 24 h, higher = more signal, called active from +8 up or from −8 down
[13] = MM1S myeloma cell viability, profiling panel, resazurin fluorescence, basal, 24 h, PK04 Diversity Set (AID 1174); settings: higher = more signal, called active from +8 up or from −8 down;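 also: MM1S multiple myeloma cell line; test concentration not given here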
[14] = target: Dihydroorotate dehydrogenase (quinone), mitochondrial (Plasmodium falciparum (isolate 3D7)) (UniProt Q08210); test: PfDHODH enzyme inhibitors, primary screen, biochemical, C-terminal His tag, absorbance 600 nm (AID 1175); settings: DCIP absorbance 600 nm, higher = more signal, called active from +8 up or from −8 down;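 also: recombinant parasite enzyme with a five histidine tag at its C terminus; test concentration not given here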
Dihydroorotate dehydrogenase (quinone), mitochondrial (Plasmodium falciparum (isolate 3D7)), sequence (Q08210 whole entry, looked up): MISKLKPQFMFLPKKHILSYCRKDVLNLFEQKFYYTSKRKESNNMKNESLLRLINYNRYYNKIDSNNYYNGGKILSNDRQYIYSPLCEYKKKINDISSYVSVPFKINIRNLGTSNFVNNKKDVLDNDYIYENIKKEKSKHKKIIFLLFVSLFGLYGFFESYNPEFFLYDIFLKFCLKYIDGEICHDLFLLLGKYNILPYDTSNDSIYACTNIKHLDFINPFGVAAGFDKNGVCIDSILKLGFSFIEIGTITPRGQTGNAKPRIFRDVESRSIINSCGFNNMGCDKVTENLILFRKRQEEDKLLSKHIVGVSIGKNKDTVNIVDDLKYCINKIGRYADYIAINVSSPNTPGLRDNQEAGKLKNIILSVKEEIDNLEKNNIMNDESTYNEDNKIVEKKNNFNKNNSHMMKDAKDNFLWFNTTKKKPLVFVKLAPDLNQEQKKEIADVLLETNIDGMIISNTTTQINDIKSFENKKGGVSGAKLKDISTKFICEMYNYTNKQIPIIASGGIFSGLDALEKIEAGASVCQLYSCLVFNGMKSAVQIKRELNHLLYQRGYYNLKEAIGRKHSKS

[15] = P. aeruginosa biofilm formation inhibitors, primary screen, strain PAO1, LB-PBS medium, absorbance 600 nm (AID 1176); also: test concentration not given here; settings: P. aeruginosa PAO1 growth/biofilm, A600, 12 h; higher = more signal
[16] = S. cerevisiae RM11-1a growth modifiers, primary screen, strain RM11-1a, OD600, basal, 24 h (AID 1177); settings: OD600, 24 h, higher = more signal, called active from +8 up or from −8 down;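 also: cultures grown under basal conditions with no added stressor; test concentration not given here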
[17] = E. coli acrAB mutant growth effects, primary screen, E. coli filamentation inducers, strain DRC39, OD650, 24 h (AID 1178); settings: higher = more signal, called active from +8 up or from −8 down;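 also: growth measured as culture turbidity by optical density at 650 nm; test concentration not given here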
[18] = E. coli acrAB mutant growth effects, primary screen, E. coli filamentation inducers, strain DRC39, OD650, 48 h (AID 1179);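 also: screen aims at cell division blockers that make cells filament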; settings: E. coli DRC39 delta-acrAB growth, higher = more signal, called active from +8 up or from −8 down
[19] = RPMI8226 myeloma cell viability, profiling panel, resazurin fluorescence, basal, 24 h, PK04 Diversity Set (AID 1180); settings: higher = more signal;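 also: RPMI8826 multiple myeloma cell line at 5000 cells per well; test concentration not given here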
[20] = target: E3 ubiquitin-protein ligase XIAP (Homo sapiens) (UniProt P98170); test: XIAP binders, primary screen, biophysical, small-molecule microarray, fluorescence 635 nm (AID 1181); settings: small-molecule microarray binding, higher = more signal;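 also: score merges 667 nm emission and signal to noise over triplicate slides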
E3 ubiquitin-protein ligase XIAP (Homo sapiens), sequence (P98170 whole entry, looked up): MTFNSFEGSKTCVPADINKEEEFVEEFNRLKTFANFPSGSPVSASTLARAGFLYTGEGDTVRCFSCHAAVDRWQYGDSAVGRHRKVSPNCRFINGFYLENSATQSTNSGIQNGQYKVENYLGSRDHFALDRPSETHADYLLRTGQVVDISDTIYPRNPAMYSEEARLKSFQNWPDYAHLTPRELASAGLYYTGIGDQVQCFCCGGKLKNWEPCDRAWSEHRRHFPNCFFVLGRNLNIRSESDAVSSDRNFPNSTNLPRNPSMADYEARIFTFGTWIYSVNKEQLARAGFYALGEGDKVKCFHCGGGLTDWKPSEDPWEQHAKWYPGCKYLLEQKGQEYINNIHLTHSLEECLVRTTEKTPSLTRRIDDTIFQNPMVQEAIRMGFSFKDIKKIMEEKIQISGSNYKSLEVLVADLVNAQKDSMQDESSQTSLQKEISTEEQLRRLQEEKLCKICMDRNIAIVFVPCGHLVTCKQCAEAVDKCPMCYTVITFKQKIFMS

SMILES	z-score [1]	z-score [2]	z-score [3]	z-score [4]	z-score [5]	z-score [6]	z-score [7]	z-score [8]	z-score [9]	z-score [10]	z-score [11]	z-score [12]	z-score [13]	composite z-score [14]	z-score [15]	z-score [16]	z-score [17]	z-score [18]	z-score [19]	composite z-score [20]
C=CC1c2cc(O)c(OC)cc2CCN1Cc1cccc(OC(F)(F)F)c1 (stereo not given)	-1.97	0.566	-3.19	-3.18	-2.2	-2.6	-0.604 (inactive)	-0.752	-1.85	-0.821 (inactive)	0.125	-16.7 (active)	-4.17 (inactive)	-5.06 (inactive)	0.0898 (inactive)	-13.7 (active)	1.2 (inactive)	0.738 (inactive)	-2.3	0.0304
COc1ccc(NN2C(C(O)c3ccc(N(C)C)cc3)C=CC3C(=O)N(C4CCCCC4)C(=O)C32)cc1 (stereo not given)	-0.441	-1.13	-0.173	0.0375	-0.136	-0.134	-0.771 (inactive)	0.651	-1.63	0.19 (inactive)	0.252	-0.796 (inactive)	-0.0447 (inactive)	0.128 (inactive)	0.862 (inactive)	-0.0156 (inactive)	-0.723 (inactive)	-0.224 (inactive)	-1	0.17
CN(C)CCCCNC(=O)[C@@H]1C[C@@H]2C(=O)N[C@@H](CCCCN)C(=O)N2[C@@H]1c1ccc(O)cc1	0.48	-1.51	0.377	-0.388	0.473	-1.58	0.627 (inactive)	-0.836	-1.29	0.0719 (inactive)	0.637	1.43 (inactive)	0.832 (inactive)	0.0724 (inactive)	0.833 (inactive)	2.32 (inactive)	0.499 (inactive)	1.1 (inactive)	0.918	-0.131
COC(=O)c1c2oc(c1C(=O)OC)C(=O)NC1(CCCCC1)c1cn(nn1)C[C@H](Cc1ccccc1)NC(=O)N[C@H](CO)CC2	0.947	-0.0442	0.22	0.813	1.17	0.537	0.691 (inactive)	0.564	-0.887	1.09 (inactive)	1.68	-0.861 (inactive)	0.911 (inactive)	-0.805 (inactive)	0.383 (inactive)	-0.0499 (inactive)	1.09 (inactive)	1.66 (inactive)	0.456	-0.118
CCOC(=O)C[C@H]1[C@H](OC(=O)c2ccc(-c3ccccc3)cc2)[C@@H](NC(=O)c2ccccc2)c2cc(OCCCO)ccc2N1C(=O)Cc1ccc(OC)cc1	0.437	0.0615	0.66	-0.536	-0.345	2.23	0.285 (inactive)	0.157	0.617	-0.0451 (inactive)	-0.161	0.742 (inactive)	0.393 (inactive)	0.593 (inactive)	0.845 (inactive)	1.47 (inactive)	0.835 (inactive)	0.451 (inactive)	-0.041	-0.0936
CO[C@H]1O[C@H](CO)[C@@H](OC(=O)Nc2ccc(Oc3ccccc3)cc2)[C@H](OC(=O)Nc2ccc3c(c2)OCO3)[C@@H]1OC(=O)Nc1ccc2c(c1)OCO2	-0.882	-0.132	-0.845	-2.21	-1.74	-0.594	1.02 (inactive)	-0.48	-0.751	-1.29 (inactive)	-1.01	0.77 (inactive)	-0.949 (inactive)	0.0357 (inactive)	1.39 (inactive)	2.65 (inactive)	0.759 (inactive)	-0.0218 (inactive)	-0.793	0.222
CC1CC/C=C\[C@H]2OC34C=CCN(Cc5ccccc5)C(=O)[C@H]3N(C(C)CO)C(=O)[C@@H]4C2C(=O)O1 (stereo not given in full)	0.278	-0.979	0.679	0.998	-0.182	0.554	0.219 (inactive)	1.11	0.741	0.418 (inactive)	0.36	-1.39 (inactive)	0.678 (inactive)	-0.166 (inactive)	-0.525 (inactive)	-0.0642 (inactive)	0.492 (inactive)	1 (inactive)	0.233	0.0772
COc1ccccc1CN1C(=O)c2ccccc2[C@@H](C(=O)NCc2ccccc2)[C@@H]1c1ccc(CO)cc1	1.2	0.448	0.292	-0.881	0.47	2.08	0.819 (inactive)	-0.288	0.544	0.832 (inactive)	-0.678	0.0688 (inactive)	0.122 (inactive)	0.942 (inactive)	-0.0528 (inactive)	-0.0226 (inactive)	-0.236 (inactive)	-0.36 (inactive)	0.427	-0.193
C=C(CCCC)/C(=C/C[C@@H](OC(C)=O)c1cccc(OCCO)c1)c1cnc2ccccc2c1	0.238	1.3	-0.0152	-1.47	-2.31	2.23	-2 (inactive)	-0.423	-0.714	0.329 (inactive)	-0.256	-0.236 (inactive)	-0.657 (inactive)	-3.06 (inactive)	0.108 (inactive)	0.647 (inactive)	0.309 (inactive)	-0.132 (inactive)	0.418	-0.173
